Hits are enriched below; roughly 6.5% of the tested compounds scored in any of these assays.
IL1B secr inh: inhibitors of inflammasome signaling (IL-1 beta secretion); THP-1 LPS/ATP IL-1B secretion, AlphaLISA, 16 h; active compounds read low; AID 743279; 4.7% of 360,000 active; activity change, % at 57.5 µM; in the data active = activity change below about -50%; inconclusive = mostly about -30% to -49%
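THP-1 cells pretreated 1 hr with compounds (up to 57.5 uM final), then stimulated with LPS (250 ng/mL final) plus ATP (1.25 mM final); secreted IL-1B measured by AlphaLISA after 16 hr, decreased signal indicating inhibition.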
TGFb inhibitor: inhibitors of TGF-b signaling. 1.2% of 410,000 active. Potency, µM (highest dose often 46.1 µM), actives largely listed as inhibitors. HepG2 CAGA-GFP TGF-b/SMAD3 reporter, GFP fluorescence, 18 h; TGF-beta stimulated, 500 pg/mL final. AID 588855; note: nearly all actives have a fitted effect of over 65% in size
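First, reporter cells (HEPG2 CAGA-GFP) rested 2 h at 37 degrees C. Next, compounds were pinned in and TGF-beta added to 500 pg/mL final. After 18 h, GFP was imaged per cell and summed per well.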
HT1080 IDH1KD tx: kills HT-1080 cells with IDH1 knockdown; HT-1080 IDH1 knockdown viability, ATP luminescence, 48 h; Potency, µM (series often up to 46.1 µM), hits mostly cytotoxic; 2% of 360,000 active
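% activity derives from luminescence (CellTiter-Glo), normalised to DMSO and no-cell wells. HT-1080-IDH1KD cells, 750/well, had 48 h compound exposure at 37 °C.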
HepG2 tox: kills HepG2 cells in TGF-b inhibitor counter-screen; 0.76% of 410,000 active; HepG2 CAGA-GFP viability, ATP luminescence, 18 h; AID 588856; Potency, µM (series often up to 46.1 µM), most hits filed as cytotoxic
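CellTiter-Glo luminescence gave cytotoxicity after 18 hours at 37 degrees C. The cells were HepG2 CAGA-GFP in 1% FBS DMEM, stimulated with 500 pg/mL TGF-beta after compound addition. %Activity was normalised to no-cell wells (complete cell-killing) and DMSO (no toxicity), and curves were fitted and classified.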
HT1080-NT tox: kills 2HG-producing HT-1080-NT fibrosarcoma cells; Potency, µM (highest dose often 46.1 µM), usual class: cytotoxic; 1.6% of 360,000 active; AID 686970; HT-1080-NT fibrosarcoma viability, CellTiter-Glo ATP luminescence, 48 h;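 note: NT is the 2HG producing partner of a matched IDH1 knockdown line; nearly all actives have a fitted effect of over 55% in size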
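Viability by CellTiter-Glo luminescence after 48 h compound exposure at 37C of HT-1080-NT cells (750/well, RPMI, 5% FBS). % activity scaled between DMSO wells and medium-only wells, then curve-fitted and categorized by curve class.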
Giardia killer: kills Giardia lamblia. Giardia lamblia trophozoite viability. activity change, % at 7.66 µM, hits read low. 0.15% of 340,000 active; in the data active = activity change below about -80%; inconclusive = between about -30% and that limit;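 note: parasites exposed to compound for two days anaerobically before the ATP read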
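Viability, read as ATP luminescence: trophozoites at 100 cells/well, compound added, 48 hrs anaerobic at 37 deg C, then 15-30 min room-temperature development before reading.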
Numbers stand for hits; – = inactive; ? = inconclusive; · = not tested or not shown. Unless noted, calls come from the whole dose curve; as a rule, active = well fitted curve in the direction sought with a large enough effect; inconclusive = small, poorly fitted or top-dose-only effect, or another doubt; inactive = no such curve, though single readings can be large; an effect the other way counts as inactive or inconclusive.

SMILES	IL1B secr inh	TGFb inhibitor	HT1080 IDH1KD tx	HepG2 tox	HT1080-NT tox	Giardia killer
CCCc1c(-c2ccc(Cl)cc2)ncn1CCc1ccccc1OC	-92.9	·	?	·	?	·
CCCN(CCC)CCCNC(=O)c1ccc2c(Cl)c3c(nc2c1)CCC3	-66.5	–	20.6µM	–	?	–
c1ccc(-c2nc3ccccc3[nH]2)cc1	–	–	–	–	–	–
O=S1(=O)CCC(NC(=S)SCCOc2ccccc2)C1 (stereo not drawn)	?	20µM	–	–	–	–
Cc1ccc(CNS(=O)(=O)c2ccc3[nH]c4c(c3c2)CCCC4)cc1	·	?	·	–	·	·
COCCN(C(=O)COC(=O)/C=C/c1nc2ccccc2s1)c1c(N)n(Cc2ccccc2)c(=O)[nH]c1=O	-96	?	?	–	–	–
COc1ccccc1C(=O)NCCC(=O)Nc1ccc(S(=O)(=O)N2CCC(C)CC2)cc1	–	–	–	–	–	–
O=C(COc1ccc([N+](=O)[O-])cc1)N1CCN(c2nnc(-c3ccccc3)c3ccccc23)CC1	–	–	–	–	–	–
CCc1nc(N2CCN(C(=O)CCl)CC2)c2c3c(sc2n1)CC(C)CC3 (stereo not drawn)	-96	?	21µM	18µM	21µM	–
Cc1ccc(/C=C2\NC(=S)NC2=O)cc1[N+](=O)[O-]	–	–	–	–	–	–
COc1cccc(C(=O)Nc2sc3c(c2C(=O)O)CCCC3)c1	–	–	–	–	?	–
CC1(C)C(CO)=CC(=O)C2=C1SCC(=O)N2	–	–	–	–	–	–
CN(C)c1ccc(N=c2sc3ccccc3n2C)cc1	-51	?	–	–	–	–
COC(=O)Cn1cnc2c(nnn2-c2ccc(F)cc2)c1=O	–	–	–	–	–	–
COc1ccc(C[C@H]2CN3C(=NC[C@H]3Cc3ccccc3)N2CCNC(=O)c2ccc(C)c(Br)c2)cc1	-52	?	?	–	–	–
COCCn1nnnc1C(c1ccc(C)cc1)N1CCN(Cc2ccc3c(c2)OCO3)CC1 (stereo not drawn)	–	–	–	–	–	–
C[C@H]1CN([C@@H](C)CO)C(=O)Cc2cc(NS(=O)(=O)c3ccc(Cl)cc3)ccc2O[C@@H]1CN(C)C(=O)Nc1cccc2ccccc12	–	–	–	–	–	–
CCCC[C@@H](CNC)NC[C@H](Cc1ccc(O)cc1)NCCc1ccc(OCC)cc1	–	?	–	13µM	?	–
COC(=O)c1ccc(S(=O)(=O)N2CCc3ccccc32)cc1	–	–	9.2µM	–	?	–
Cc1csc(=O)n1CCC(=O)N(C)Cc1c(F)cccc1Cl	–	–	–	–	–	–
Cc1cc(N/N=C2/CCCc3ccccc32)nc2ccccc12	–	16µM	–	11µM	?	–
O=C1c2ccccc2/C(=C\c2ccc3[nH]ccc3c2)N1c1ccccc1	–	–	–	–	–	–
COc1cccc(NC(=O)CSc2nc3ccccc3c(=O)n2C)c1	–	–	?	–	–	–
CSc1ccccc1NC(=O)CN(Cc1ccc(Cl)cc1)S(C)(=O)=O	-63.4	–	–	–	–	–
COC(=O)c1ccc(CNC(=O)c2ccc3c(c2)S(=O)(=O)N=C2CCCCCN23)cc1	–	–	–	–	–	–
SMILES	IL1B secr inh	TGFb inhibitor	HT1080 IDH1KD tx	HepG2 tox	HT1080-NT tox	Giardia killer
CCOc1ccc(NC(=O)CSC2=C(C#N)C(c3ccc4c(c3)OCO4)CC(=O)N2)cc1 (stereo not drawn)	-55.1	–	?	–	–	–
COC(=O)c1ccc(CNC(=O)COC(=O)/C=C/c2ccc(O)c(OC)c2)cc1	-68.1	–	–	–	–	–
Clc1nnc(N2CCCCC2)c2ccccc12	-81	–	–	–	–	–
COC(=O)c1c(NC(=O)COC(=O)c2ccc(O)cc2)sc2c1CCCCC2	-79	–	–	–	–	–
COc1ccccc1C(=O)Nc1ccnn1C1CCN(Cc2cc(C)c(C)cc2C)CC1	–	?	–	–	–	–
CC(C)c1ccc(CNc2nc(NCC3CC3)nc3ccsc23)cc1	–	?	18µM	14µM	23µM	·

Bioassay records from PubChem BioAssay.
